Counter-ions that a name gives are not always drawn.

This test has as its system OVCAR4. The test is described as follows: Euclidean distance of Cell Painting phenotypic profile (signed KS, 77 features) to DMSO centroid (dimensionless distance); 5 or 10 uM (library dependent); higher = stronger phenotypic change vs DMSO (phenoactivity). Conditions: 48 h. Summed up: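 At 10 or 5 uM, as set by the library, and 0.1% DMSO final, compounds were applied for 48 h to five cancer lines and one healthy fibroblast line. Stained cells were imaged confocally at 20X in 9 fields per well, and Harmony extracted 77 features scored as signed Kolmogorov-Smirnov statistics against vehicle wells on the same plate. Profiles underwent plate-position correction, correlation weighting and replicate averaging at the top dose. Phenoactivity is the Euclidean distance from each such profile to the median vehicle profile.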
In the case of `CN(C)CCCOc1nn(Cc2ccccc2)c2ccccc12` [Benzydamine HCl], the Euclidean distance is 1.33.

Regarding `CC(=O)NCCCS(=O)(=O)O` [Acamprosate Calcium], the Euclidean distance stood at 0.839.

For the molecule `CNC(=O)c1cc(Oc2ccc(NC(=O)Nc3ccc(Cl)c(C(F)(F)F)c3)cc2)ccn1` [Sorafenib], the Euclidean distance turned out to be 2.28.

Molecule `C#Cc1cccc(Nc2ncnc3cc4c(cc23)OCCOCCOCCO4)c1` [Icotinib] came in with an Euclidean distance of 1.32.

Turning to `Cc1cc([C@@H](C)Nc2ccccc2C(=O)O)c2nc(N3CCOCC3)cc(=O)n2c1`, the Euclidean distance came to 3.2.

`CO/N=C(\C(=O)N[C@@H]1C(=O)N2C(C(=O)OCOC(=O)C(C)(C)C)=C(/C=C\c3scnc3C)CS[C@H]12)c1csc(N)n1` [Cefditoren Pivoxil] gave an Euclidean distance of 1.5.

With `CC[C@@H](C)Nc1cc(C(=O)N[C@H]2C[C@H]3CC[C@@H](C2)N3c2ccc(C(=O)C3CC3)cn2)c(C)cc1C(N)=O`, the Euclidean distance is 3.3.

Take `CC(C)NCC(O)COc1ccc(CCOCC2CC2)cc1` (stereo not given) [Betaxolol]: the Euclidean distance amounted to 1.14.

Consider `COc1cc2c(cc1OC)[C@@H](Cc1cc(OC)c(OC)c(OC)c1)[N+](C)(CCCOC(=O)CC/C=C/CCC(=O)OCCC[N+]1(C)CCc3cc(OC)c(OC)cc3[C@H]1Cc1cc(OC)c(OC)c(OC)c1)CC2` (stereo not given in full) [Mivacurium chloride], for which the Euclidean distance worked out at 1.25.

In the case of `O=C(CCc1ccc(O)cc1)c1c(O)cc(O)cc1O[C@@H]1O[C@H](CO)[C@@H](O)[C@H](O)[C@H]1O` [Phlorizin], the Euclidean distance came to 0.783.

In the case of `Nc1nc2c(ncn2COCCO)c(=O)[nH]1` [Aciclovir], the Euclidean distance is 1.37.

Molecule `CCCCC(O)c1ccccc1` (stereo not given) [Fenipentol] registered an Euclidean distance of 1.68.

On to `COc1ccc(CCc2nc3cc(-c4c(C)noc4C)ccc3n2C[C@H](C)N2CCOCC2)cc1Cl`, for which the Euclidean distance came out at 1.78.

On to `CCCC(=O)Nc1ccc(OCC(O)CNC(C)C)c(C(C)=O)c1` (stereo not given) [Acebutolol HCl], for which the Euclidean distance is 1.34.

`CCn1c(N)c(C(=O)NC)c(=O)c2ccc(C#CC(C)(O)COC)nc21` (stereo not given) showed an Euclidean distance of 0.668.

`Cc1onc(-c2c(F)cccc2Cl)c1C(=O)N[C@@H]1C(=O)N2[C@@H]1SC(C)(C)[C@@H]2C(=O)O` [Flucloxacillin sodium] yielded an Euclidean distance of 1.72.

As to `CCCC(=O)O[C@]1(C(=O)COC(C)=O)CC[C@H]2[C@@H]3C[C@H](F)C4=CC(=O)C=C[C@]4(C)[C@@]3(F)[C@@H](O)C[C@@]21C` [Difluprednate], the Euclidean distance turned out to be 1.82.

Molecule `C=CC(=O)N1CCC([C@@H]2CCNc3c(C(N)=O)c(-c4ccc(Oc5ccccc5)cc4)nn32)CC1` [Zanubrutinib (BGB-3111)] came in with an Euclidean distance of 1.72.

In the case of `Cc1cccc(Nc2ccccc2C(=O)O)c1C` [Mefenamic Acid], the Euclidean distance came to 0.64.

On to `CN1CCN(c2cc3c(cc2F)c(=O)c(C(=O)O)cn3-c2ccc(F)cc2)CC1` [Difloxacin hydrochloride], for which the Euclidean distance is 1.17.

With `COc1cc(OC)c(C(=O)CCCN2CCCC2)c(OC)c1` [Buflomedil HCl], the Euclidean distance amounted to 1.18.

In the case of `O=c1c(O)c(-c2ccc(O)cc2)oc2cc(O)cc(O)c12` [Kaempferol], the Euclidean distance is 1.45.

Molecule `O=C(O)[C@H](O)Cc1ccc(O)c(O)c1` [Danshensu] came in with an Euclidean distance of 1.65.

For `CC(C)Cn1cnc2c(N)nc3ccccc3c21` [Imiquimod], the Euclidean distance was determined as 0.537.

The molecule `CN(C)CCC(c1ccc(Br)cc1)c1ccccn1` (stereo not given) [Brompheniramine hydrogen maleate] gave an Euclidean distance of 1.36.

`CC1=C(/C=C/C(C)=C/C=C/C(C)=C/C(=O)Nc2ccc(O)cc2)C(C)(C)CCC1` [Fenretinide] had an Euclidean distance of 2.4.

`CC(=O)OCC(=O)[C@H]1CC[C@H]2[C@@H]3CCC4=CC(=O)CC[C@]4(C)[C@H]3CC[C@]12C` [Deoxycorticosterone acetate] yielded an Euclidean distance of 1.51.

Molecule `CCCCc1oc2ccccc2c1C(=O)c1cc(I)c(OCCN(CC)CC)c(I)c1` [Amiodarone HCl] registered an Euclidean distance of 2.4.

Molecule `Cc1cc(C#N)cc(C)c1Oc1nc(Nc2ccc(C#N)cc2)nc(N)c1Br` [Etravirine (TMC125)] came in with an Euclidean distance of 1.73.

`Cc1c(C(=O)NN2CCCCC2)nn(-c2ccc(Cl)cc2Cl)c1-c1ccc(I)cc1` had an Euclidean distance of 0.903.

As to `OC(c1cc(C(F)(F)F)nc2c(C(F)(F)F)cccc12)C1CCCCN1` (stereo not given) [Mefloquine HCl], the Euclidean distance stood at 2.05.

In turn, `Nc1ccn([C@@H]2O[C@H](CO)[C@@H](O)[C@@H]2O)c(=O)n1` [Cytarabine] displayed an Euclidean distance of 3.15.

For `Cc1cc(O)c(C(=O)N[C@@H](C(=O)N[C@@H]2C(=O)N3C(C(=O)O)=C(CSc4nnnn4C)CS[C@H]23)c2ccc(O)cc2)cn1` [Cefpiramide sodium], the Euclidean distance was found to be 0.977.

`CC/C(=C(\c1ccc(O)cc1)c1ccc(OCCNC)cc1)c1ccccc1` [Endoxifen HCl]: the Euclidean distance was determined as 3.32.

The molecule `CNC[C@H](O)c1cccc(O)c1` [Phenylephrine HCl] registered an Euclidean distance of 0.844.

Molecule `COc1cc2c(cc1OC)C(=O)C(CC1CCN(Cc3ccccc3)CC1)C2` (stereo not given) [Donepezil] returned an Euclidean distance of 1.27.

Molecule `COc1ccc(-c2nc(N3CCOCC3)c3sc(CN(C)c4ncc(C(=O)NO)cn4)cc3n2)cn1` displayed an Euclidean distance of 3.25.

`CCCc1nc(C(C)(C)O)c(C(=O)O)n1Cc1ccc(-c2ccccc2-c2nnn[nH]2)cc1` [Olmesartan] had an Euclidean distance of 1.32.

In the case of `O=C1C[C@@H](c2ccc(O)cc2)Oc2cc(O)cc(O)c21` [Naringenin], the Euclidean distance came out at 1.11.

Molecule `CC[C@@]1(O)C(=O)OCc2c1cc1n(c2=O)Cc2cc3c(CN(C)C)c(O)ccc3nc2-1` [Topotecan] registered an Euclidean distance of 2.85.

For the origin of these results see the supplement of paper PMC10127200.
